These molecules were tested on UCD52 (cells of a triple-negative basal-like breast cancer xenograft) (assay: cell viability of combination (% of vehicle); higher = less cytotoxic). Conditions: 1 µM; 72 h; partner dose: 10 nM.
Description: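 PDX cells were treated for 72 h with each drug at 1 µM plus afatinib (10 nM; 1 µM for WHIM30). Luciferase viability is expressed as percent of vehicle.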

Compound	cell viability of combination
CCCCCCCCCCCCCCCC[n+]1ccccc1.[Cl-] [Cetylpyridinium Chloride] + CN(C)C/C=C/C(=O)Nc1cc2c(Nc3ccc(F)c(Cl)c3)ncnc2cc1O[C@H]1CCOC1 [Afatinib]	55.3
Cc1cc(C(C#N)c2ccc(Cl)cc2)c(Cl)cc1NC(=O)c1cc(I)cc(I)c1[O-].[Na+] (stereo not given) [Closantel Sodium] + CN(C)C/C=C/C(=O)Nc1cc2c(Nc3ccc(F)c(Cl)c3)ncnc2cc1O[C@H]1CCOC1 [Afatinib]	72.7
CCCCCCCCCCCC[N+](C)(C)CCOc1ccccc1.[Br-] [Domiphen Bromide] + CN(C)C/C=C/C(=O)Nc1cc2c(Nc3ccc(F)c(Cl)c3)ncnc2cc1O[C@H]1CCOC1 [Afatinib]	65.3
Cc1cc(C(C#N)c2ccc(Cl)cc2)c(Cl)cc1NC(=O)c1cc(I)cc(I)c1O (stereo not given) [Closantel] + CN(C)C/C=C/C(=O)Nc1cc2c(Nc3ccc(F)c(Cl)c3)ncnc2cc1O[C@H]1CCOC1 [Afatinib]	75.8
CCCCCCCCCCCCCCCC[N+](C)(C)C.[Br-] [Cetrimonium Bromide (CTAB)] + CN(C)C/C=C/C(=O)Nc1cc2c(Nc3ccc(F)c(Cl)c3)ncnc2cc1O[C@H]1CCOC1 [Afatinib]	66.1

Reference: the supplement of paper PMC6992640
